Source: PubChem (National Center for Advancing Translational Sciences (NCATS))
Sampled rows, rich in hits. Any-hit rate of the full collection: about 3.3%.
PI4K2A block: qHTS for small molecular inhibitors of PI4K2A; Phosphatidylinositol 4-kinase type 2-alpha (Homo sapiens), Q9BTU6; activity change, negative = inhibition, % at 76.9 µM; purified PI4K2A, ADP-Glo luminescence, 1 h; hits give low values; AID 1346378, 2018; 0.13% of 420,000 active; in the data active = activity change below about -50%; inconclusive = mostly about -30% to -49%;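 note: -100% = wells without enzyme as full effect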
Target sequence (Q9BTU6 whole entry, looked up): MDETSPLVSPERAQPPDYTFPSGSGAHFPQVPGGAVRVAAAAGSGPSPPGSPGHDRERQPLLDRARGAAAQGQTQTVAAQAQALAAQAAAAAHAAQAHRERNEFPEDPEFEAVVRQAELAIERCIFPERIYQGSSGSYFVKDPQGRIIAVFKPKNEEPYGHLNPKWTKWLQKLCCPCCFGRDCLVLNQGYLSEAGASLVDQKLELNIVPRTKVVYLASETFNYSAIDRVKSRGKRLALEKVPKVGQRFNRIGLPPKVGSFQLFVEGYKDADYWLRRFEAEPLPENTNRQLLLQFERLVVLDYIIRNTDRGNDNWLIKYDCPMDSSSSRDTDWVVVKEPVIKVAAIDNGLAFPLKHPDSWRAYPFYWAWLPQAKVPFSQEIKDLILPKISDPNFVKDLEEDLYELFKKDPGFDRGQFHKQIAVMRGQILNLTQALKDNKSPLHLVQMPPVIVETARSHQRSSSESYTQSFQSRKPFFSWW
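In this quantitative HTS, ADP production by PI4K2A was quantified luminescently after 1 h at ambient temperature; 100 microM adenosine served as plate-quality control.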
D3 antag: qHTS of D3 Dopamine Receptor Antagonist: qHTS; D3R cells, DiscoveRx beta-arrestin luminescence, antagonist mode; hits give low values; max response, negative = inhibition, %; 2.5% of 360,000 active; AID 652054, 2013; in the data active = max response below about -50%; inconclusive = no clear call, values can overlap the other calls; note: % is set by controls: 0 for no effect and ±100 for the full control effect
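Cells plated overnight at 1500 cells/well, then exposed to library compounds with dopamine controls for 90 minutes at 37 degrees C. DiscoveRx reagent added for 30–60 minutes at room temperature; luminescence read, quantitative HTS format.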
PI5P4K alpha inh: qHTS for Inhibitors of phosphatidylinositol 5-phosphate 4-kinase (PI5P4K); Phosphatidylinositol 5-phosphate 4-kinase type-2 alpha (Homo sapiens), P48426; PI5P4Kalpha enzyme, ADP-Glo luminescence, 60 min; hits give low values; 1.2% of 330,000 active; max response, %; AID 652105, 2013; active = max response of -50% or lower; inconclusive = between -30% and -50%; inactive = -30% or higher; note: value at the top dose of about 77 µM; % is set by controls: 0 for no effect and ±100 for the full control effect
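Human PI5P4Kalpha with substrate in 0.038 M HEPES pH 7.4, 0.28 mM EGTA, 0.1% CHAPS, 5% DMSO; reaction started with 5 microM ATP (final), 60 min at room temperature. ADP formed read by ADP-Glo luminescence.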
D3 ag: qHTS of D3 Dopamine Receptor Agonist: qHTS | AID 652048, 2013 | D3R DiscoveRx beta-arrestin cells, luminescence, 90 min | max activation, % | 0.58% of 410,000 active | D(3) dopamine receptor (Homo sapiens), P35462; in the data active = max activation above about 30%; note: 0% is about no effect
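Cells at 1500/well, incubated overnight, then treated with pinned compounds (dopamine as control) for 90 min at 37 degrees C. DiscoveRx reagent added for 30 - 60 minutes at room temperature; luminescence read.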
LDHA inh: qHTS assay for inhibitors of human lactate dehydrogenase; L-lactate dehydrogenase A chain (Homo sapiens), P00338; purified LDHA, NADH/diaphorase-resazurin fluorescence; hits give low values; activity change, % (values are at about 110 or 230 µM); 0.15% of 480,000 active; in the data active = activity change below about -30%; inconclusive = mostly about -25% to -30%;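 note: plate controls were DMSO wells for no effect and wells without enzyme for full effect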
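Remaining NADH was detected by diaphorase (0.133 mg/mL) converting 37 µM resazurin to fluorescent resorufin, read at 0 and 20 minutes. The preceding 5-minute room-temperature reaction used 2 nM LDHA, 0.2 mM sodium pyruvate and 0.06 mM NADH at pH 7.4.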
The depositor's hits bear a star; u = inconclusive; x = no result shown; ! = a repeat was not active.

SMILES	PI4K2A block	D3 antag	PI5P4K alpha inh	D3 ag	LDHA inh
N#Cc1c(N)nc(CCc2ccccc2)c(C#N)c1N	x	x	x	x	21
Cc1ccc(Cc2c(-c3ccc(F)cc3)nc3cc(C)ccn23)cc1	-16	-68*	-1	-12	6
O=C(COc1ncnc2ccccc12)NCc1ccccc1	x	x	x	x	2
SC(COCc1ccccc1)CN1CCN(Cc2ccc3c(c2)OCO3)CC1 (stereo not given)	-6	-55*	-1	-16	-3
CC(C)Sc1ccc(C(=O)O)cc1	x	x	x	x	0
O=C1NCC(COCc2ccccc2)O1 (stereo not given)	7	-16	-3	4	-5
CCOC(=O)c1c(C)oc2ccc(OCC(=O)OC)cc12	x	x	x	x	9
COc1ccc(N2CCN(CCNC(=O)c3ccc4nc5ccccc5c(=O)n4c3)CC2)cc1	-1	13	-2	3	0
COCCCNCCOc1ccc(C)cc1[N+](=O)[O-]	-3	-84*	-1	-18	-12
CCOC(=O)CNC(=O)NC1CCN(c2nc3ccccc3n(C)c2=O)CC1	x	x	x	x	3
CS(=O)(=O)c1sc(C#N)c2c1C(=O)CC(c1ccccc1)C2 (stereo not given)	11	-132*	-3	-19	9
CCCCNC(=O)NC(C(=O)OC)C12CC3CC(CC(C3)C1)C2 (stereo not given)	-5	-57*	5	-6	0
O=C(CN(C(=O)CNS(=O)(=O)c1ccccc1)C1CCCC1)NCC1CCCO1 (stereo not given)	8	-53*	-7	2	-4
O=C(O)c1ccc2c(c1)C(=O)N(CCc1c[nH]c3ccccc13)C2=O	0	-23	-69*	5	-8
CC1(C)S[C@@H]2[C@H](NC(=O)[C@H](N)c3ccccc3)C(=O)N2[C@H]1C(=O)OC1OC(=O)c2ccccc21 (stereo not given in full)	-7	-67*	2	-34	-6
Cc1[nH]c2ccccc2c1C(c1cccc(F)c1)c1c(C)[nH]c2ccccc12	x	x	x	x	0
COC(=O)c1ccc(CSc2n[nH]c(=S)s2)o1	-6	58	u	-7	1
COc1ccc2c(C)cc(SCC(=O)N3CCCCC3)nc2c1	x	x	x	x	4
O=C(Nc1ccc(Cl)cc1)N(CCCN1CCOCC1)Cc1cccs1	4	-10	-1	-11	-9
COc1ccc(C)cc1NC(=O)NCCC1=CCCCC1	5	-72*	x	-30	-2
O=C(Cn1ncc(Cl)c(Cl)c1=O)Nc1ccc2c(c1)OCO2	-26	u	-52*	-16	4
Cc1nc(-c2ccc(C(=O)Nc3ccc(F)cc3)cc2)cs1	u	8	1	2	-15
CCn1c2c(c3cc(Br)ccc31)CCC/C2=N\O	-1	10	x	36*	0
CCN(CC)c1ccc(N=Nc2nn(C)c(C)c2[N+](=O)[O-])cc1	-10	-59*	-10	-14	1
Cc1ccccc1CN1CCN(S(=O)(=O)c2ccc(F)cc2)CC1	-2	-78*	-1	-1	u
SMILES	PI4K2A block	D3 antag	PI5P4K alpha inh	D3 ag	LDHA inh
CC(C)Sc1nc2c(c(=O)[nH]c(=O)n2C)n1Cc1ccccc1	3	1	-1	0	-30*!
Nc1cccc(NC(=O)c2cccs2)c1	3	18	-11	1	2
CC(C)CCOC(=O)c1cc2cc(Br)ccc2oc1=O	x	x	x	x	-10
Cc1cccc(NC(=O)CSc2nc(-c3ccccc3)c(C#N)c(=O)[nH]2)c1C	-8	-63*	u	-5	-7
Cc1ccc(CNc2nc(N)c([N+](=O)[O-])c(NCc3ccccc3)n2)cc1	-1	12	-2	-6	-1
O=S(=O)(c1ccc2c(c1)OCCO2)c1nc(-c2ccccc2F)oc1NCCN1CCOCC1	x	x	x	x	-6
CC(C)NC(=O)NC(=O)C(C)Sc1nc(-c2ccco2)nc2ccccc12 (stereo not given)	x	x	x	x	0
Cc1cc(C(=O)OCC(=O)Nc2ccc(S(=O)(=O)N3CCOCC3)cc2)c(C)o1	5	7	6	0	0
C/C(=C/c1oc2ccc(O)cc2c1[N+](=O)[O-])N(C)C	-7	-13	3	-3	19
CC1CCN(c2ccc(-c3cccs3)nn2)CC1	-57*	-5	u	2	-9
CCOC(=O)CC(NC(=O)CCc1c(C)nc2c(-c3ccccc3)c(C)nn2c1C)c1ccc(C)cc1 (stereo not given)	-5	x	x	6	5
Cn1c(=O)c2c(ncn2CC(=O)NC2CCCCC2)n(C)c1=O	-12	-12	0	10	-3
COc1cccc(OCCN2CCN(c3ncnc4c3cnn4-c3ccccc3)CC2)c1	1	10	x	48*	-2
O=[N+]([O-])c1ccc2c(c1)N([O-])C1(CCCCC1)[N+]2=O	-14	3	-51*	-13	34
Cc1cc(=O)[nH]c(SCc2cccc3ccccc23)n1	-3	-10	9	9	-2
CSc1ccc(S(=O)(=O)Nc2c(C)cccc2C)cc1	4	-166*	x	-9	-5
CC(C)C(=O)Nc1ccc(-c2nc3cc(C(C)C)ccc3o2)cc1	x	x	x	x	-1
COc1ccc(NC(=O)CN(C)C(=O)Cn2[nH]c(=O)c3ccccc3c2=O)cc1	x	x	x	x	-1
O=C1CCN(CCc2ccccc2)CCN1[C@H](CSc1ccccc1)c1ccccc1	-63*	u	-2	-38	3
c1ccc(CN2CCN(CCOCCOc3cccc4ccccc34)CC2)cc1	1	u	12	-15	-23
N#C/C(=C/c1ccc(-c2cccc([N+](=O)[O-])c2)o1)C(=O)Nc1nc(-c2cccs2)cs1	-14	-6	-62*	-4	11
CCOC(=O)/C(C#N)=C\c1cc(Br)c(OC)c(OCC)c1	x	x	x	x	9
